PubChem BioAssay (NCATS)
Inconclusive results are not listed. A call without a number means that no potency is given here. Activity calls are given as the source filed them. Unless noted, calls come from the whole dose curve; as a rule, active = well fitted curve in the direction sought with a large enough effect; inconclusive = small, poorly fitted or top-dose-only effect, or another doubt; inactive = no such curve, though single readings can be large; an effect the other way counts as inactive or inconclusive.

Experiments:
[1] = target: DNA repair nuclease/redox regulator APEX1 (Homo sapiens) (UniProt P27695); experiment: qHTS Validation Assay for Inhibitors of the Human Apurinic/apyrimidinic Endonuclease 1 (APE1) (AID 1705;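 note: TAMRA fluorescence gain over two minutes as APE1 cuts a quenched THF abasic duplex; series mostly up to about 57 µM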)
Sequence of DNA repair nuclease/redox regulator APEX1 (Homo sapiens) (P27695 whole entry, looked up): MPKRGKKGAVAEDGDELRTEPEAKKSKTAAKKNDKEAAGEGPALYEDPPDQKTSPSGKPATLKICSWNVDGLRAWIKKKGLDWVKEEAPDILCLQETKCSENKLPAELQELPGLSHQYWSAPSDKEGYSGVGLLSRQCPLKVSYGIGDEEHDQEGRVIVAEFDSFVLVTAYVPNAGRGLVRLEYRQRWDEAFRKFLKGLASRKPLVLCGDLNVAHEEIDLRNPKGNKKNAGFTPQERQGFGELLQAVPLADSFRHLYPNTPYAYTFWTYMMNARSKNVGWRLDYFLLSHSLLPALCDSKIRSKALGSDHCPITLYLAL
Summary of the method: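 Fluorogenic double-stranded THF abasic-site substrate (5'-TAMRA/3'-BHQ-2), 50 nM final. Enzyme preincubated with compound 15 min at room temperature, then substrate added. Kinetic fluorescence (ex 525/em 598 nm) read three times at 60 s intervals; activity taken as third-minus-first read difference.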

[2] = Counterscreen for APE1 Inhibitors: Fluorescent Dye Displacement Validation Assay (AID 1707)
Summary of the method: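 Loss of Thiazole Orange fluorescence marks promiscuous DNA binders. The dye (250 nM) is mixed with 50 nM abasic-site dsDNA in pH7.5 Tris buffer containing MgCl2, then compounds are added and emission is read once.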

[3] = Validation screen for inhibitors of Lassa infection (AID 463096; calls by dose curve)
[4] = Validation screen for small molecules that induce DNA re-replication in MCF 10A normal breast cells (AID 463097); note: nearly all actives have a fitted effect of over 60% in size
Summary of the method: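 MCF 10A cells exposed to compound 48 hr at 37 C, 5% CO2, then Hoechst-stained 40 min. Laser-scanning imaging of nuclear DNA content (405 nm ex, 500-530 nm em); re-replication scored as rise in nuclei with elevated fluorescence intensity.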

[5] = target: M-phase phosphoprotein 8 (Homo sapiens) (UniProt Q99549); experiment: qHTS Validation Assay for Inhibitors for MPP8 Chromodomain Interactions with Methylated Histone Tails (AID 488949); note: nearly all actives have a fitted effect of over 55% in size; note: potency is the fitted concentration of half-maximal effect
Sequence of M-phase phosphoprotein 8 (Homo sapiens) (Q99549 whole entry, looked up): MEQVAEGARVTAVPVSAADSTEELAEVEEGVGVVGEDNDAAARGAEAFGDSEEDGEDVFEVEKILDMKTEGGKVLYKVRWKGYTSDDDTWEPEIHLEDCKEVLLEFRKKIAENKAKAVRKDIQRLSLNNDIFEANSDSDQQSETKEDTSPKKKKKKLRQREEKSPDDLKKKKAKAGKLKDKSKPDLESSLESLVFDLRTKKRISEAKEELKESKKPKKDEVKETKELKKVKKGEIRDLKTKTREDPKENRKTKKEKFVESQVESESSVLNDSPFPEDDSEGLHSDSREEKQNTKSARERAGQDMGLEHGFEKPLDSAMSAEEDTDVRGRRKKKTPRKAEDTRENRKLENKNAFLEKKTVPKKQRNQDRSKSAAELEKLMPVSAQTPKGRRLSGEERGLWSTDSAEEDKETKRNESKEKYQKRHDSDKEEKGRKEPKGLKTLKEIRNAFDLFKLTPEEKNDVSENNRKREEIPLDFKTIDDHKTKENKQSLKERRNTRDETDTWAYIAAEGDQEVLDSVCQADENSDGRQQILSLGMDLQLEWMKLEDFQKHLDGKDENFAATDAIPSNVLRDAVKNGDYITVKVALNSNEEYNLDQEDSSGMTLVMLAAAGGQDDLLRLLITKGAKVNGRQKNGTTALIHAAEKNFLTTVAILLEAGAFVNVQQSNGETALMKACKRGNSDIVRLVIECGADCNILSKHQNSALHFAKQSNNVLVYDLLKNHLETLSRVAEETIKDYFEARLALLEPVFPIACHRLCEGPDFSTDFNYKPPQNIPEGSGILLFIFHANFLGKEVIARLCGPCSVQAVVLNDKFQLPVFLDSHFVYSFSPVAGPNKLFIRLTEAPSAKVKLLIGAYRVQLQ
Summary of the method: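 MPP8 (50 nM) was pre-bound to 50 nM biotinylated H3(1-18)K9me3 peptide in PBS pH 7.4 with 0.01% Tween-20. Compounds were then added for 30 min at room temperature, and complex disruption was read by AlphaScreen with streptavidin donor and nickel-chelate acceptor beads.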

[6] = target: Transient receptor potential cation channel subfamily V member 1 (Homo sapiens) (UniProt Q8NER1); experiment: HTS Assay for Compounds that Act as Enhancers of the Vanilloid Receptor 1 (AID 488979)
Sequence of Transient receptor potential cation channel subfamily V member 1 (Homo sapiens) (Q8NER1 whole entry, looked up): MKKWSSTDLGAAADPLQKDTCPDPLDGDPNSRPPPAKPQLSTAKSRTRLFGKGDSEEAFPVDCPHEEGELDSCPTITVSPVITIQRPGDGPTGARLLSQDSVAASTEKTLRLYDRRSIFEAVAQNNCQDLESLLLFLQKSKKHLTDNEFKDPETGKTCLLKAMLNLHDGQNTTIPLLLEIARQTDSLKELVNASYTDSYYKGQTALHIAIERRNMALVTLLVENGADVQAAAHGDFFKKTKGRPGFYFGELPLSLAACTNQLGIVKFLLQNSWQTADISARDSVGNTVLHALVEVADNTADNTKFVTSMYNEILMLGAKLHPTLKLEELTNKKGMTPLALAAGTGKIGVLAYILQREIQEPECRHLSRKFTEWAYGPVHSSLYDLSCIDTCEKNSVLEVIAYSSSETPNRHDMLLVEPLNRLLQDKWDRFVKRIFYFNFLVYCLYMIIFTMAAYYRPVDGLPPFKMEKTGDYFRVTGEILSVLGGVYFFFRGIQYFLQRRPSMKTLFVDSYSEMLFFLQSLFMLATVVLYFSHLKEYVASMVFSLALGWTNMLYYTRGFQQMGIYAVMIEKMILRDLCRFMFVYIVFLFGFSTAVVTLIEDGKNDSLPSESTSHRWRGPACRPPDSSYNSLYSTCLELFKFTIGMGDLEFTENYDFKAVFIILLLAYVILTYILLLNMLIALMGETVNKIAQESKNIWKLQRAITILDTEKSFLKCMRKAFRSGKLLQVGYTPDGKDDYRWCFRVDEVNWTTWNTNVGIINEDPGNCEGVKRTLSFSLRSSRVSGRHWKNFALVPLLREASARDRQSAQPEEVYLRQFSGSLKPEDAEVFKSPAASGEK
Summary of the method: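 TRPV1-expressing cells loaded with Fluo-8 calcium dye; compounds added and calcium influx read kinetically for 3 min (agonist phase), then capsaicin at EC20 added and read 2 min more for enhancement. Fluorescence ex 480/em 520 nm.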

[7] = target: Thyrotropin receptor (Homo sapiens) (UniProt P16473); experiment: qHTS Assay for Antagonists of the Thyroid Stimulating Hormone Receptor (AID 488980); note: series mostly up to about 58 µM
Sequence of Thyrotropin receptor (Homo sapiens) (P16473 whole entry, looked up): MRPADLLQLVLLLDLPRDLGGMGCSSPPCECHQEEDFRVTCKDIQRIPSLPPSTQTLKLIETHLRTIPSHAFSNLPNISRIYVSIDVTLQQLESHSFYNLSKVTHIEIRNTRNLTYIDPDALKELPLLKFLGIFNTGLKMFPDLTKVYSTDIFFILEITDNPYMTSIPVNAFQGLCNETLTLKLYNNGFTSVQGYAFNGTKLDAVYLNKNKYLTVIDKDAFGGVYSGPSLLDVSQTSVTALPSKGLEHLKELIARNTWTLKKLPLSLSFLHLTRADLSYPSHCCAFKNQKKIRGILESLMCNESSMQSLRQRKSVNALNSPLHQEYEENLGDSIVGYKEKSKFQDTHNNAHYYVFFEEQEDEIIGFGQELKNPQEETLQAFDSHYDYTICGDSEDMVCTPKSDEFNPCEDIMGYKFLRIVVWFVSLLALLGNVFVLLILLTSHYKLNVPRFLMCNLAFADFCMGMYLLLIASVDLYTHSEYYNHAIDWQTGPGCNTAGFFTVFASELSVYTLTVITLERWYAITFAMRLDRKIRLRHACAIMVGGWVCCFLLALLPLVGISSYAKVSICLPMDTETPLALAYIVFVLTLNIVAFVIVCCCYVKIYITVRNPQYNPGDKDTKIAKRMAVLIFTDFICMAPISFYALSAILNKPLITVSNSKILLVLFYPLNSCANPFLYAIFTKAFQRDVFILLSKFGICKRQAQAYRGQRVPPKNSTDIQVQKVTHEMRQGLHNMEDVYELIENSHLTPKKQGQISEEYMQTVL
Summary of the method: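 TSHR-transfected HEK293 cells (2000/well) in HEPES-buffered HBSS with 70 uM RO 20-1724 were stimulated with 4 nM TSH (EC80, final) in the presence of compound. cAMP was measured by HTRF competition after lysis and 30 min at RT.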

[8] = target: Thyrotropin-releasing hormone receptor (Homo sapiens) (UniProt P34981); experiment: qHTS for Small Molecule Agonists and Allosteric Enhancers of Human TRH Receptor: Validation Screen for Agonists (AID 493127;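 active = calcium activation more than 3 SD above the typical response in the agonist read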;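 note: intracellular calcium rise by fluo-8 fluorescence before TRH EC20 addition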); conditions: TRH receptor agonist cell assay; at 2 µM; hits give high values
Sequence of Thyrotropin-releasing hormone receptor (Homo sapiens) (P34981 whole entry, looked up): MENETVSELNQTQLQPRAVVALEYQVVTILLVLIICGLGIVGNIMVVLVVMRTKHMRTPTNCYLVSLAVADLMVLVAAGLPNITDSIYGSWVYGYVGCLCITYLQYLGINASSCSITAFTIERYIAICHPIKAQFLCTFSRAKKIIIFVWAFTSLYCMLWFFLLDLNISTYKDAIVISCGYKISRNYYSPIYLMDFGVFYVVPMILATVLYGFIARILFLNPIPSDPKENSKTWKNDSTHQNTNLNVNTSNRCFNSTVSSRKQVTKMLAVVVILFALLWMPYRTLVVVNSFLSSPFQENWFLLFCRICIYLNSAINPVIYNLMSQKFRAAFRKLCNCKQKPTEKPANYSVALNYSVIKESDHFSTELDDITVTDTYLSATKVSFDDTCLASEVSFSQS
Summary of the method: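 Read-out: intracellular calcium release measured kinetically by FDSS (fluo-8, ex 480/em 530 nm), 1 reading/s after a 10-cycle baseline. TRHR cells, 2000/well, cultured 18 h at 33.5C, dye-loaded at room temp. Compound-evoked positive calcium signal flags agonists.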

[9] = target: Glutathione peroxidase 1 (Homo sapiens) (UniProt P07203); experiment: Primary qHTS Assay for Inhibitors of Recombinant Selenoprotein Glutathione Peroxidase 1 (GPX1) (AID 1845191); note: nearly all actives have a fitted effect of over 65% in size
Sequence of Glutathione peroxidase 1 (Homo sapiens) (P07203 whole entry, looked up): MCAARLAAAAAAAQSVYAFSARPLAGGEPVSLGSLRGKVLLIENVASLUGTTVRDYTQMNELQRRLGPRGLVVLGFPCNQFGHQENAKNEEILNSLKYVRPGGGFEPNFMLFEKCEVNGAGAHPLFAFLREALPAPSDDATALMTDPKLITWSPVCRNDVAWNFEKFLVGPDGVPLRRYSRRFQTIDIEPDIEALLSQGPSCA
Summary of the method: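 GPX1 10 nM, GR 100 nM, GSH 1 mM, NADPH 0.5 mM, CHP 0.5 mM (final). 30-min cpd preincubation, RT. Ex340/Em450 read t=0, t=15 min.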

[10] = target: Phospholipid hydroperoxide glutathione peroxidase GPX4 (Homo sapiens) (UniProt P36969); experiment: Primary qHTS Assay for Inhibitors of Recombinant Selenoprotein Glutathione Peroxidase 4 (GPX4) (AID 1845192); note: series mostly up to about 50 µM; nearly all actives have a fitted effect of over 65% in size
Sequence of Phospholipid hydroperoxide glutathione peroxidase GPX4 (Homo sapiens) (P36969 whole entry, looked up): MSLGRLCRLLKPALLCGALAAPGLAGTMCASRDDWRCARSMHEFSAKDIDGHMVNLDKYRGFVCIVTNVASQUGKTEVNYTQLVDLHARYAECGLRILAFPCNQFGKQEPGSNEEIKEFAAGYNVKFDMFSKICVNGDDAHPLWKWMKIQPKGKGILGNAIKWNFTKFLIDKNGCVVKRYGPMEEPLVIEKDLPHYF
Summary of the method: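 qHTS, GR-coupled: GPX4 200 nM + cpd 30 min RT → GSH 1 mM, NADPH 0.5 mM, GR 100 nM → CHP 0.5 mM start; fluor 340/450 at t0 and t15 min; no-enzyme wells as control.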

| Structure (SMILES) | Potency [1] | outcome [2] | Potency [3] | Potency [4] | Potency [5] | outcome [6] | outcome [7] | activation [8] | Potency [9] | Potency [10] |
| --- | --- | --- | --- | --- | --- | --- | --- | --- | --- | --- |
| C#CCN(C)C(C)Cc1ccccc1 (stereo not drawn) | inactive | inactive | inactive | inactive | inactive | inactive | inactive | -5.25% (inactive) |  |  |
| CCCN(CCC)[C@@H]1CCc2c(F)ccc(O)c2C1 | inactive | inactive | inactive | inactive |  | inactive | inactive | -2.75% (inactive) |  |  |
| CCCN(CCC)C(=O)Cc1c(-c2ccc(Cl)cc2)nc2c(Cl)cc(Cl)cn12 | inactive | inactive | inactive |  | inactive | inactive | inactive | -11.1% (inactive) |  |  |
| NCC#Cc1ccccc1 | inactive | inactive | inactive | inactive | inactive | inactive | inactive | 1.69% (inactive) |  |  |
| CCCN1CCC[C@@H]2Cc3n[nH]cc3C[C@H]21 | inactive | inactive | inactive | inactive | inactive | inactive | inactive | 1.12% (inactive) |  |  |
| C/C1=C/C[C@@H](/C(C)=C/c2csc(C)n2)OC(=O)C[C@H](O)C(C)(C)C(=O)[C@H](C)[C@@H](O)[C@@H](C)CCC1 |  |  |  |  |  |  |  |  | inactive | inactive |
| C[C@]12CC[C@H]3[C@@H](CCC4C[C@H](O)CC[C@@]43C)[C@@H]1CC[C@@H]2O (stereo partly drawn) | inactive | inactive | inactive | inactive | inactive | inactive | inactive | 1.31% (inactive) |  |  |
| CC(C)(O)C1C2OC(=O)C1[C@]1(O)C[C@H]3O[C@]34C(=O)O[C@H]2[C@]14C (stereo partly drawn) (tested in a mixture with another compound) | inactive | inactive | inactive | inactive | inactive | inactive | inactive | 0.625% (inactive) |  |  |
| CC12CCC3C(CCC4=C(O)C(=O)CCC43C)C1CCC2=O (stereo not drawn) | inactive | inactive | inactive | inactive | inactive | inactive |  |  |  |  |
| CCCN1CCCC(c2cccc(O)c2)C1 (stereo not drawn) | inactive | inactive | inactive | inactive | inactive | inactive | inactive | -4.62% (inactive) |  |  |
| Oc1ccc2c3c1O[C@H]1[C@@H](O)CC[C@@]4(O)C(C2)N(CC2CCC2)CCC314 (stereo partly drawn) | inactive | inactive | inactive | inactive | inactive | inactive | inactive | 1.31% (inactive) |  |  |
| COC(=O)C(N)CCCN=C(N)N[N+](=O)[O-] (stereo not drawn) | inactive | inactive | inactive | inactive | inactive | inactive | inactive | 1.06% (inactive) |  |  |
| CCNC(=O)[C@H]1O[C@@H](n2cnc3c(N)ncnc32)[C@H](O)[C@H]1O | inactive | inactive | inactive | inactive | inactive | inactive | inactive | 0% (inactive) |  |  |
| COc1cc(C=C(C#N)C#N)cc(O)c1O | inactive | inactive | inactive |  | 39.8 µM (active) | inactive | inactive | 2.88% (inactive) |  |  |
| CC[C@@H](CO)NC(=O)[C@H]1C=C2c3cccc4c3c(cn4C)C[C@H]2N(C)C1 |  |  |  | inactive | inactive | inactive |  | -2.81% (inactive) |  |  |
| CN1C[C@@H](CS(=O)(=O)N(C)C)C[C@@H]2c3cccc4c3c(cn4C)C[C@H]21 | inactive | inactive | inactive | inactive |  | inactive | inactive | 1.44% (inactive) |  |  |
| C[N+]1(C)C2CC(OC(=O)C(CO)c3ccccc3)CC1C1OC12 (stereo not drawn) | inactive | inactive | inactive | inactive | inactive | inactive | inactive |  |  |  |
| CCCC[N+]1(C)C2CC(OC(=O)C(CO)c3ccccc3)CC1C1OC12 (stereo not drawn) | inactive | inactive | inactive | inactive | inactive | inactive | inactive | -0.438% (inactive) |  |  |
| Nc1ncnc2c1ncn2[C@@H]1O[C@H](COP(=O)(O)CP(=O)(O)OP(=O)(O)O)[C@H](O)[C@H]1O | inactive | inactive |  | inactive | inactive | inactive | inactive | 1.25% (inactive) |  |  |
| C[C@H]1C2Cc3ccc(O)cc3[C@]1(C)CCN2CC1CC1 | inactive | inactive | inactive | inactive | inactive | inactive | inactive | 1.81% (inactive) |  |  |
| COc1cc(C[C@@H](C)N)c(OC)cc1I | inactive | inactive | inactive | inactive | inactive | inactive | inactive | 0.562% (inactive) |  |  |
| COc1ccc2c3c1O[C@H]1C(=O)CC[C@@]4(O)C(C2)N(CC2CC2)CCC314 (stereo partly drawn) | inactive | inactive | inactive | inactive | inactive | inactive | inactive | 2.19% (inactive) |  |  |
| CCC(CO)NC(=O)[C@@H]1C=C2c3cccc4[nH]cc(c34)C[C@H]2N(C)C1 (stereo partly drawn) |  | inactive | inactive | inactive | inactive | inactive | inactive | -2.81% (inactive) |  |  |
| CCN1C[C@]2(C)CC[C@H](O)[C@@]34[C@@H]5C[C@@H]6[C@@H](OC)C[C@@](O)(C5[C@H]6O)[C@@H](C[C@@H]23)[C@@H]14 | inactive | inactive | inactive | inactive | inactive | inactive | inactive | 0.875% (inactive) |  |  |
